Here are results for 32 molecules from PubChem BioAssay (NCATS).

For assay [1], the target named is Glutathione peroxidase 1 (Homo sapiens) (UniProt P07203). The assay can be described thus: Primary qHTS Assay for Inhibitors of Recombinant Selenoprotein Glutathione Peroxidase 1 (GPX1) (AID 1845191). Note: nearly all actives have a fitted effect of over 65% in size. Note: potency is the fitted concentration of half-maximal effect. The method in brief:
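10 nM GPX1 + cpd, 30 min RT; start w/ 1 mM GSH, 0.5 mM cumene hydroperoxide, 0.5 mM NADPH, 100 nM GR, 0.01% BSA; buffer 50 mM Tris-HCl pH 7.5, 2 mM EDTA, 150 mM NaCl; Fl 340/450, 0 & 15 min.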

Assay [2] has as its target Phospholipid hydroperoxide glutathione peroxidase GPX4 (Homo sapiens) (UniProt P36969). The assay can be described thus: Primary qHTS Assay for Inhibitors of Recombinant Selenoprotein Glutathione Peroxidase 4 (GPX4) (AID 1845192). Note: nearly all actives have a fitted effect of over 65% in size. Note: potency is the fitted concentration of half-maximal effect. The method in brief: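 NADPH consumption, followed by fluorescence at 340/450 nm between 0 and 15 min, reports GPX4 activity via coupled glutathione reductase (100 nM). Enzyme 200 nM was pre-exposed to compound 30 min; 0.5 mM cumene hydroperoxide and 1 mM GSH served as substrates.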
For orientation: Quantitative high-throughput screening tests each substance at several concentrations.

A short description of assay [3]: Primary fluorescence-based thiol-reactive (MSTI) qHTS assay for identification of artifact compounds. (AID 1845221).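 Note: series mostly up to about 54 µM; thiol-reactive compounds lower the probe fluorescence signal; nearly all actives have a fitted effect of over 65% in size.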 The method in brief: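 A multi-concentration qHTS design tested compounds against 4 uM MSTI, pH 7.4 phosphate-buffered saline. Plates were protected from light for 1 h at room temperature before imaging fluorescence.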
The nature of assay [4]: Primary redox qHTS assay for identification of artifact compounds. (AID 1845223). The method in brief:
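Amplex Red (25 uM) and HRP (250 mU/mL) in HBSS, with compounds for 15 min, then 250 uM DTT for 30 min, room temperature, dark. Fluorescence 525/598 nm read; normalized to DMSO and 10 uM DA3003; Hill fit.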

The subject of assay [5] is Nanoluciferase (engineered Oplophorus gracilirostris luciferase). Briefly: Primary Nanoluciferase (NLuc) qHTS assay for identification of artifact compounds. (AID 1845222). Note: series mostly up to about 54 µM. The essentials: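 Compounds are pinned into diluted (1:55) conditioned medium of NLuc-expressing S16 cells and held 15 min at room temperature protected from light. Nano-Glo substrate follows, and luminescence is read 5 min later.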

For assay [6], the target named is Luciferin 4-monooxygenase (Photinus pyralis) (UniProt P08659). Briefly: Primary firefly luciferase (FLuc) qHTS assay for identification of artifact compounds. (AID 1845220). Note: series mostly up to about 54 µM; nearly all actives have a fitted effect of over 60% in size. The method in brief: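 Cell-free, 1536-well qHTS. Buffer pH 7.6 with 0.01% Tween-20 and 0.05% BSA; 10 uM D-luciferin, 10 uM ATP; 10 nM P. pyralis luciferase; luminescence after 5 min.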

Inconclusive results are not listed. Active and inactive are the calls of the source. Calls come from the whole dose curve; as a rule, active = well fitted curve in the direction sought with a large enough effect; inconclusive = small, poorly fitted or top-dose-only effect, or another doubt; inactive = no such curve, though single readings can be large; an effect the other way counts as inactive or inconclusive.

Glutathione peroxidase 1 (Homo sapiens), sequence (P07203 whole entry, looked up): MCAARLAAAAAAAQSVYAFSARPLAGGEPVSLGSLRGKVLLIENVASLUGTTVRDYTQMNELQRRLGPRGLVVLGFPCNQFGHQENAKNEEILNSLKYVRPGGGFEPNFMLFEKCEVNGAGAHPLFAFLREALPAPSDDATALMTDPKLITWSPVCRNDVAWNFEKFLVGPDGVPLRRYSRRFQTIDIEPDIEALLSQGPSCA
Phospholipid hydroperoxide glutathione peroxidase GPX4 (Homo sapiens), sequence (P36969 whole entry, looked up): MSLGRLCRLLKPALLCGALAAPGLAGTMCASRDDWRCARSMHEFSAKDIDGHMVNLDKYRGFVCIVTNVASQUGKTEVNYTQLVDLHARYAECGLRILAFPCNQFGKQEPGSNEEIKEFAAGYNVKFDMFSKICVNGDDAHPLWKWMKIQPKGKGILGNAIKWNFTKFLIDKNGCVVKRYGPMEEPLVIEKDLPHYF

Regarding `CCN(CC)CCOc1ccc(/C(=C(\Cl)c2ccccc2)c2ccccc2)cc1`, the Potency result in assay [1], in assay [2] and in assay [3] was “inactive” each time. The outcome in assay [4] was inactive.

`Nc1ncnc2nc[nH]c12`: the Potency entry in assay [2] is “inactive”.

For the molecule `CCCN(CCC)C(=O)C(CCC(=O)OCCCN1CCN(CCOC(=O)Cc2c(C)n(C(=O)c3ccc(Cl)cc3)c3ccc(OC)cc23)CC1)NC(=O)c1ccccc1` (stereo unspecified), the Potency result in assay [1], in assay [2] and in assay [3] was “inactive” each time. Moreover, the result in assay [4] was inactive.

As for `O=[N+]([O-])c1nccn1CO[C@@H](CO)[C@H](O)CO`, the Potency entry in assay [1], in assay [2] and in assay [3] was “inactive” throughout. Moreover, the result in assay [4] was inactive.

As to `CO[C@]1(NC(=O)CSC(F)F)C(=O)N2C(C(=O)O)=C(CSc3nnnn3CCO)CO[C@H]21`, the Potency result in assay [1], in assay [2] and in assay [3] was “inactive” each time. Moreover, in assay [4], the result was inactive.

As to `Cn1cc(S(C)=O)c(=O)c2ccc(F)cc21` (stereo unspecified), the Potency result in assay [1], in assay [2] and in assay [3] was “inactive” each time. For the same molecule, in assay [4], the call was inactive.

In the case of `CC(=O)Nc1ccn(C2COC(COC(=O)c3ccccc3)O2)c(=O)n1` (stereo unspecified), the Potency entry in assay [1], in assay [2] and in assay [3] was “inactive” throughout. Further, in assay [4], the call was inactive.

Consider `CCOC(=O)Cn1cccc1-c1nc(-c2ccc(OC)cc2)c(-c2ccc(OC)cc2)s1`, for which the Potency entry in assay [1], in assay [2], in assay [3] and in assay [5] was “inactive” throughout. For the same molecule, in assay [4], the molecule was classed as inactive.

In the case of `O=C(O)Cc1ccccc1Oc1ccc(Cl)cc1Cl`, the Potency result in assay [1], in assay [2] and in assay [3] was “inactive” throughout. The molecule was classed as inactive in assay [4].

As for `O=C1[C@@H]2[C@H]3CC[C@H](C3)[C@@H]2C(=O)N1CCCCN1CCN(c2ncccn2)CC1`, the Potency result in assay [1], in assay [2], in assay [3] and in assay [5] was “inactive” throughout. Further, the molecule was called inactive in assay [4].

As to `CC(=O)O[C@@H]1C(=O)O[C@@H]2[C@H]1OC(=O)[C@@H]2OC(C)=O`, the Potency entry in assay [1], in assay [2], in assay [3] and in assay [5] was “inactive” each time. The outcome in assay [4] was inactive.

Regarding `CC(=O)[C@H]1CC[C@H]2[C@@H]3C=CC4=CC(=O)CC[C@@]4(C)[C@@H]3CC[C@]12C`, the Potency result in assay [1], in assay [2] and in assay [3] was “inactive” in each case. The call in assay [4] was inactive.

`CCC(C(=O)NC(=O)NC(C)=O)c1ccccc1` (stereo unspecified): the Potency result in assay [1], in assay [2] and in assay [3] was “inactive” in each case. For the same molecule, the molecule was called inactive in assay [4].

`Nc1c(NC/C=C\COc2cc(CN3CCCCC3)ccn2)c(=O)c1=O`: the Potency result in assay [1], in assay [6] and in assay [3] was “inactive” in each case. For the same molecule, in assay [4], the outcome was inactive.

As for `CCOC(=O)c1ccc(OCCN2C[C@H](O)[C@@H](O)[C@H](O)[C@H]2CO)cc1`, the Potency result in assay [1], in assay [2], in assay [3] and in assay [5] was “inactive” in each case. In assay [4], the outcome was inactive.

Consider `CO/N=C(/C(=O)N[C@@H]1C(=O)N2C(C(=O)O)=C(Cn3nnc(C)n3)CS[C@H]12)c1csc(N)n1`, for which the Potency in assay [1] was 14.3 µM (active). Also, the Potency entry in assay [2] and in assay [3] was “inactive” throughout. Further, the call in assay [4] was inactive.

Turning to `CCNC(=O)NCCCOc1cccc(CN2CCCCC2)c1`, the Potency entry in assay [1], in assay [2] and in assay [3] was “inactive” throughout. Also, in assay [4], the result was inactive.

For the molecule `O=C1CC[C@H](C(=O)N2CCCCC2)N1`, the Potency result in assay [1], in assay [2] and in assay [3] was “inactive” in each case. The outcome in assay [4] was inactive.

Consider `CC1CN(c2cc3c(cc2F)c(=O)c(C(=O)O)cn3-c2ccc(F)cc2F)CCN1` (stereo unspecified), for which the Potency entry in assay [2] and in assay [3] was “inactive” each time. For the same molecule, the outcome in assay [4] was inactive.

Turning to `CC[N+](CC)(CC)CCOC(=O)C(C1CCCC1)C1CCCC1`, the Potency result in assay [2] is “inactive”.

Regarding `C[C@H](CN1CCCC1)C(=O)c1ccc(C(F)(F)F)cc1`, the Potency entry in assay [1], in assay [2] and in assay [3] was “inactive” in each case. The call in assay [4] was inactive.

As for `CC[C@@]1(O)C(=O)OCc2c1cc1n(c2=O)Cc2c-1nc1ccccc1c2/C=N/OC(C)(C)C`, in assay [2], the Potency was 12.6 µM (active).

Regarding `CCOC(=O)c1ccc(NC(=O)CN2CCCCC2)cc1`, the Potency entry in assay [1], in assay [2], in assay [3] and in assay [5] was “inactive” in each case. Besides, the molecule was called inactive in assay [4].

With `C[N+]1(CC2COC(c3ccccc3)(c3ccccc3)O2)CCCCC1` (stereo unspecified), the Potency result in assay [1], in assay [2] and in assay [3] was “inactive” in each case. Also, in assay [4], the result was inactive.

Consider `CC(=O)OCC(=O)Nc1cc(C#N)cc(NC(=O)COC(C)=O)c1Cl`, for which the Potency entry in assay [1], in assay [2] and in assay [3] was “inactive” in each case. The call in assay [4] was inactive.

With `CC(C(O)c1ccccc1)N(C)CCOC(c1ccccc1)c1ccccc1` (stereo unspecified), the Potency entry in assay [1], in assay [2], in assay [3] and in assay [5] was “inactive” in each case. The call in assay [4] was inactive.

In the case of `CC1c2ccccc2CN1NC(=O)c1ccc(Cl)c(S(N)(=O)=O)c1` (stereo unspecified), the Potency result in assay [1], in assay [2] and in assay [3] was “inactive” throughout. The molecule was called inactive in assay [4].

With `CN1[C@@H]2CC[C@H]1CC(NC(=O)n1c(=O)[nH]c3ccccc31)C2` (stereo partly specified), the Potency result in assay [1], in assay [2] and in assay [3] was “inactive” each time. In addition, the result in assay [4] was inactive.

With `CN(CC1(C)CCCO1)S(=O)(=O)c1ccc(Cl)c(S(N)(=O)=O)c1` (stereo unspecified), the Potency result in assay [1], in assay [2] and in assay [3] was “inactive” in each case. Moreover, in assay [4], the call was inactive.

With `COC(=O)C1=C(C)NC(COC(N)=O)=C(C(=O)OC(C)C)C1c1cccc(Cl)c1Cl` (stereo unspecified), the Potency entry in assay [1], in assay [2] and in assay [3] was “inactive” throughout. The molecule was classed as inactive in assay [4].

On to `O=C(O)[C@H](O)[C@@H](O)[C@H](O[C@@H]1O[C@H](CO)[C@H](O)[C@H](O)[C@H]1O)[C@H](O)CO`, for which the Potency result in assay [2] is “inactive”.

Consider `CCN1CCN(c2cc(-c3ccc(F)cc3)c3c(n2)CCCCCC3)CC1`, for which the Potency entry in assay [1], in assay [2] and in assay [3] was “inactive” in each case. For the same molecule, the call in assay [4] was inactive.
